Measured values reported in PubChem BioAssay.
A number with no mark means an inactive call. The rule behind the calls is not given here.

Target: Pantothenate synthetase (Mycobacterium tuberculosis (strain ATCC 25618 / H37Rv)) (UniProt P9WIL5)
Assay: Coupled enzyme confirmation of inhibitors against recombinant Mtb PanC (AID 375);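 note: 0% = full reaction with vehicle and 100% = no enzyme background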
Details: coupled enzyme assay; at 10 µM, active compounds read high

Pantothenate synthetase (Mycobacterium tuberculosis (strain ATCC 25618 / H37Rv)), sequence (P9WIL5 whole entry, looked up): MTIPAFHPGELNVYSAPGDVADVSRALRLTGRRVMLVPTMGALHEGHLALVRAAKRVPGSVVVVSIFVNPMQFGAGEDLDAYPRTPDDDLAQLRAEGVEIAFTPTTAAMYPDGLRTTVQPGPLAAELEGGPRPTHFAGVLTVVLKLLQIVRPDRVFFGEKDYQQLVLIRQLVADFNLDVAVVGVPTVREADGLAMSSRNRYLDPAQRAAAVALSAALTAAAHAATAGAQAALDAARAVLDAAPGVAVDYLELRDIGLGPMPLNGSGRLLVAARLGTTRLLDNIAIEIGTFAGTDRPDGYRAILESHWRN

| Structure (SMILES) | inhibition |
| --- | --- |
| O=C(c1ccc(NS(=O)(=O)c2cccs2)cc1)N1CCCCC1 | 0% |
| c1ccc(CNc2ncnc3ccccc23)cc1 | 12% |
| CC1C(c2ccccc2)N(C)CCC12NC(=O)NC2=O (stereo not drawn) | 1% |
| CN1CCN(c2oc(COc3ccc(-c4ccccc4)cc3)nc2C#N)CC1 | 0% |
| Cc1cc(C)nc(N2CCC(C(=O)NC3CCCCCC3)CC2)n1 | 1% |
| CCN1C(=O)CC(N2CCC(Nc3ccc(F)cc3)CC2)C1=O (stereo not drawn) | 0% |
| Cc1ccccc1NC(=O)Cc1nnc(SCC(=O)N2CCN(c3ccccc3)CC2)n1C | 4% |
| CCOC(=O)C1=C(C)N=c2s/c(=C\c3cccn3C)c(=O)n2C1c1cccc(OC)c1OC (stereo not drawn) | 0% |
| O=C(O)COc1ccc(Oc2ccccc2)cc1 | 3% |
| CCCC(=O)Nc1nnc(CC(=O)N2CCCC2)s1 | 0% |
| CN1C2C=C3C(C#N)=C(N)C(C#N)(C#N)[C@@H](c4ccc(Cl)cc4)[C@@H]3C1CC2 (stereo partly drawn) | 7% |
| Fc1cccc(Cl)c1Cn1nnc2c(NCc3ccccn3)ncnc21 | 0% |
| CC(C)CCNC(=O)[C@H](CC(C)C)NC(=O)[C@H]1O[C@@H]1C(=O)O | 0% |
| O=P1(O)C=C(c2ccccc2)NC(c2ccccc2)=C1 | 0% |
| CC1CN(c2c3c(nc4ncnn24)CCCC3)CC(C)O1 (stereo not drawn) | 2% |
| CCN(CC)S(=O)(=O)c1ccc2c(c1)c(=O)c(C(=O)NCCOC)cn2C | 1% |
| O=C(CCN1CCN(C(=O)c2ccco2)CC1)Nc1ccc(F)cc1 | 2% |
| CCCc1c(OCCCCc2nn[nH]n2)ccc(C(C)=O)c1O | 0% |
